A number with no mark means an inactive call. Inconclusive results are not listed. Active and inactive are the calls of the source. Unless noted, the call rests on the fitted dose curve; in most records, active means well fitted curve in the direction sought with a large enough effect; inconclusive means small, poorly fitted or top-dose-only effect, or another doubt; inactive means no such curve, though single readings can be large; an effect the other way counts as inactive or inconclusive.

We go through four compounds from PubChem BioAssay (NCATS).

Test [1] can be described thus: AP1 Signaling Pathway (AID 357; active means well fitted curve in either direction with a large enough effect, not every such curve was filed as active; further: on the % scale 0 is the no-effect control and ±100 the full control effect). As to conditions: ME-180 AP-1-bla reporter, EGF-induced, beta-lactamase ratio, 5 h; at 17.2 µM (top of the series) unless noted. The procedure, abridged:
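ME-180 cells with beta-lactamase reporter under AP-1 response element, stimulated with EC50 EGF; compounds tested in titration series, 5 h at 37 °C. CCF4 substrate added 2.5 h at room temperature; 460/530 nm emission ratio gave %activity and AC50.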

The target in test [2] is Glucocorticoid receptor (Homo sapiens) (UniProt P04150). In words: GR-GFP Redistribution (AID 450;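 active means compounds whose dose series gives a full or clear partial fitted curve of increased nuclear translocation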; further: potency means the concentration at half of the fitted maximal effect).
Test [3] concerns the target Cytochrome P450 1A2 (Homo sapiens) (UniProt P05177). The test is described as follows: p450-cyp1a2 (AID 410; calls by dose curve; further: potency means the concentration at half of the fitted maximal effect). A digest of the protocol: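 Human CYP1A2 (20nM) demethylated Luciferin-ME at its Km (100uM) in 100mM KPO4. After 10 min compound preincubation, NADPH regeneration ran the reaction 60 min at room temperature. Luciferin was read by luminescence, normalized to 57 uM furafylline.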

The nature of test [4]: NFAT Signaling Pathway (AID 444; active means well fitted curve in either direction with a large enough effect, not every such curve was filed as active;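 further: carbachol stimulus at about its EC50 of 1 µM final; on the % scale 0 is the no-effect control and ±100 the full control effect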). As to conditions: Jurkat NFAT-bla M1, carbachol, beta-lactamase ratio, 5 h; at 17.2 µM (top of the series) unless noted. The procedure, abridged: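 Jurkat cells carrying an NFAT-driven β-lactamase reporter and co-transfected muscarinic M1 receptor were treated with compound plus carbachol (1 uM final, an EC50 level) for 5 h at 37 °C. CCF4 loading followed for 1 h at RT; 460/530 nm ratio gave %activity.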

The target of test [5] is Glucocorticoid receptor (Homo sapiens) (UniProt P04150). The test is described as follows: GR-EFC Redistribution (AID 451; calls by dose curve; further: potency means the concentration at half of the fitted maximal effect). As to conditions: CHO-K1 GR-EFC translocation, beta-gal luminescence, 2 h. A digest of the protocol:
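CHO-K1 cells stably expressing nuclear-localized β-gal enzyme acceptor and GR fused C-terminally to the enzyme donor fragment; ligand-driven nuclear translocation restores β-gal by complementation. Compounds titrated up to 46 uM final, 2 h at 37 °C; luminescence read.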

Test [6] deals with Guanine nucleotide-binding protein G(i) subunit alpha-1 (Homo sapiens) (UniProt P63096). In words: qHTS Assay for Inhibitors of RGS12 GoLoco Motif Activity (Green Fluorophore) (AID 879).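 Further: 0% = labeled peptide with Gαi1 and full inhibition = labeled peptide alone without protein; negative values mean loss of peptide binding seen as reduced polarization.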 A digest of the protocol: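 Fluorescence polarization assay: 50 nM Gαi1 with 10 nM FITC-labeled RGS12 GoLoco peptide in 10 mM Tris pH 7.5, 150 mM NaCl, 0.1 mM GDP, 0.05% NP40, 10 min at room temperature with compound.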

Test [7] concerns the target Cytochrome P450 2C9 (Homo sapiens) (UniProt P11712). In words: qHTS Assay for Inhibitors and Substrates of Cytochrome P450 2C9 (AID 883). Further: on the % scale 0 is the no-effect control and ±100 the full control effect; nearly all actives have a fitted effect of over 60% in size. The procedure, abridged: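 Human CYP2C9 (10nM) hydroxylated Luciferin-H (100uM, at its KM) to luciferin in 25mM KPO4. Compound was preincubated 10 min at 37C, then NADPH regeneration started a 60 min reaction at 37C. Luminescence was read after detection reagent, normalized to 57uM sulphaphenazole.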
Background: In qHTS, concentration-response curves come from the screen itself.

Test [8] concerns the target Cytochrome P450 3A4 (Homo sapiens) (UniProt P08684). The test is described as follows: qHTS Assay for Inhibitors and Substrates of Cytochrome P450 3A4 (AID 884). Further: nearly all actives have a fitted effect of over 50% in size. Further: potency means the concentration at half of the fitted maximal effect. On activity change, negative = inhibition: on the % scale 0 is the no-effect control and ±100 the full control effect. A digest of the protocol:
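20 nM human CYP3A4 with 25 uM Luciferin-PPXE (at KM) in 200 mM KPO4, preincubated 10 min with compound; NADPH regeneration started a 60 min RT reaction. Luciferin detected by luminescence, normalized to 57 uM ketoconazole as full inhibition.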

The target is the same in test [9]. The test is described as follows: qHTS Assay for Activators of Cytochrome P450 3A4 (AID 885). Further: nearly all actives have a fitted effect of over 65% in size. Further: potency means the concentration at half of the fitted maximal effect. The procedure, abridged:
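Steps: enzyme/substrate mix dispensed; compound added, 10 min RT; NADPH regeneration solution added, 60 min RT; luciferin detection buffer stops reaction; 20 min later luminescence measured.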

In test [10] the target is Cytochrome P450 2C19 (Homo sapiens) (UniProt P33261). In words: qHTS Assay for Inhibitors and Substrates of Cytochrome P450 2C19 (AID 899). Further: potency means the concentration at half of the fitted maximal effect; nearly all actives have a fitted effect of over 60% in size. The procedure, abridged:
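Human CYP2C19 (5nM) with Luciferin-H EGE at 10uM (its KM) in 50mM KPO4 was preincubated with compound for 10 min at 37C. NADPH regeneration started a 60 min 37C reaction. Luciferin was read by luminescence, normalized to 57uM ketoconazole.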

Test [11] can be described thus: qHTS Assay for Identification of Small Molecule Agonists for Thrombopoietin (TPO) Signaling Pathway (AID 917). Further: potency means the concentration at half of the fitted maximal effect. A digest of the protocol:
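Reporter: GpIIb promoter–luciferase in murine Ba/F3 expressing human TPO receptor. Pre-starved of IL-3 overnight; compounds with 26 pM TPO, 24 hrs, 37 C/5% CO2; luminescence read.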

Test [12] can be described thus: qHTS Assay for Identification of Small Molecule Agonists for NFkB Signaling Pathway (AID 928; calls by dose curve). The note with it: NFkB beta-lactamase reporter cells, blue/green ratio. A digest of the protocol: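 ME-180 NFkB-bla cells carry a beta-lactamase reporter under an NFkB response element. Compound plus 10 pM TNF alpha (final) was applied for 5 hrs at 37 C. After 2 hrs with LiveBLAzer substrate, 460/530 nm emission was read at 405 nm excitation.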

In test [13] the target is Pyruvate kinase (Leishmania mexicana) (UniProt Q27686). The test is described as follows: qHTS Validation Assay for Inhibitors of Leishmania Mexicana Pyruvate Kinase (AID 945). Further: potency means the concentration at half of the fitted maximal effect.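 On activity change, negative = inhibition: 0% = DMSO only neutral control wells.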 The procedure, abridged:
(§1)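 Eight-point qHTS titrations in triplicate, data normalized to DMSO neutral control. Reaction: 0.2 nM LmPYK E451W mutant, 0.5 mM PEP, 0.1 mM ADP, 7 mM MgCl2, pH 7.2, one hour at room temperature; luminescent ATP detection.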

Test [14] concerns the target Pyruvate kinase PKM (Homo sapiens) (UniProt P14618). The test is described as follows: qHTS Assay for Activators of Human Muscle Pyruvate Kinase (AID 954; active means well fitted curve in the direction sought with a large enough effect, not every such curve was filed as active;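 further: 0% = uninhibited enzyme and -100% = no enzyme or full thiadiazolimine inhibition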). A digest of the protocol:
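Reaction: 0.1 nM purified PKM2 with 0.5 mM phosphoenolpyruvate and 0.1 mM ADP, room temperature, 1 h. Readout: luciferase-based ATP luminescence after stop reagent. Activators judged against a 0.3 nM enzyme column.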

For test [15] the target is unchanged. In words: qHTS Assay for Inhibitors of Human Muscle Pyruvate Kinase (AID 958). A digest of the protocol: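 Luminescence from a luciferase ATP-detection/stop reagent reported PKM2 activity. Reactions contained 0.1 nM purified human enzyme, 0.5 mM PEP, 0.1 mM ADP and 7 mM MgCl2 at pH 7.2, run 1 h at RT.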
The target in test [16] is Pyruvate kinase (Leishmania mexicana) (UniProt Q27686). In words: qHTS Validation Assay for Activators of Leishmania Mexicana Pyruvate Kinase (AID 959). The procedure, abridged:
as §1

Test [17] concerns the target Alpha-galactosidase A (Homo sapiens) (UniProt P06280). In words: Counterscreen for Glucocerebrosidase Inhibitors: qHTS Assay for Human alpha-Galactosidase at pH 4.5 (AID 992). Further: 0% is about no effect. The procedure, abridged:
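Concentration-response curves (0.7 nM to 77 uM final) were modeled with the Hill equation to give AC50. Reactions: 2 nM enzyme, 80 uM fluorogenic alpha-galactoside, pH 4.5 citric acid buffer, 20 min, room temperature.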
On the technique in general: The purpose of a counterscreen is to sort out artefacts and off-target activity.

For test [18], the target named is alpha-glucosidase (Oryza sativa, rice) (UniProt Q653V4). The test is described as follows: Counterscreen for Glucocerebrosidase Inhibitors: qHTS Assay for Rice alpha-Glucosidase at pH 5.0 (AID 997).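 Further: 0% = full activity with enzyme and -100% = basal without enzyme.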 The procedure, abridged:
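Rice alpha-glucosidase (4 nM final) with 400 uM 4-methylumbelliferyl-alpha-D-glucopyranoside in citrate buffer pH 5.0, 20 min at room temperature, stopped at pH 10; fluorescence 365/440 nm, compounds 0.7 nM–77 uM, AC50 from Hill fits.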

The nature of test [19]: qHTS Assay for Identification of Small Molecule Agonists for Hypoxia Response Element Signaling Pathway (AID 914; active means well fitted activation curve with a large enough effect in the signal ratio, with a control signal flat, not every such curve was filed as active; the % refers to the signal ratio; further: % of control where 0% means no effect). As to conditions: ME-180 HRE-bla reporter, beta-lactamase ratio, CoCl2, 17 h; activation: hits give high values. The procedure, abridged:
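HRE-bla ME-180 cells with beta-lactamase reporter under hypoxia response element, compounds with EC50 CoCl2 for 17 hours at 37 C. CCF4 substrate, 460nm/530nm emission ratio gave %Activity; AC50 from titration series.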

A short description of test [20]: Stat Signaling Pathway (AID 446; active means well fitted curve in either direction with a large enough effect, not every such curve was filed as active;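 further: ME-180 cervical cancer cells given 40 pM IL-6 alongside compound; SIE-controlled beta-lactamase reporter measured as 460/530 nm FRET emission ratio; on the % scale 0 is the no-effect control and ±100 the full control effect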). The note with it: ME-180 SIE beta-lactamase reporter, IL-6 stimulated, 5 h; at 17.2 µM (top of the series) unless noted. The procedure, abridged:
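Screening format detects activators and inhibitors alike: ME-180 SIE-bla cells stimulated at 40 pM IL-6 for 5 hrs with compound, then dual-emission beta-lactamase read at 405 nm excitation.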

In test [21] the target is 3',5'-cyclic-AMP phosphodiesterase 4B (Homo sapiens) (UniProt Q07343). In words: qHTS Assay for Inhibitors of PDE-IV (AID 607; active means well fitted activation curve with a large enough effect in the main read-out, with a control signal flat, not every such curve was filed as active; further: % of control where 0% means no effect). A digest of the protocol: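 The readout is membrane depolarisation from a cAMP-sensing CNG channel, detected with a potential dye at ex 535/em 590. Cells were HEK293-derived (endogenous PDE-IV) at 1000 cells/well, titrated up to 22.9 uM final.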

Pyruvate kinase (Leishmania mexicana), sequence (Q27686 2-499 E452W): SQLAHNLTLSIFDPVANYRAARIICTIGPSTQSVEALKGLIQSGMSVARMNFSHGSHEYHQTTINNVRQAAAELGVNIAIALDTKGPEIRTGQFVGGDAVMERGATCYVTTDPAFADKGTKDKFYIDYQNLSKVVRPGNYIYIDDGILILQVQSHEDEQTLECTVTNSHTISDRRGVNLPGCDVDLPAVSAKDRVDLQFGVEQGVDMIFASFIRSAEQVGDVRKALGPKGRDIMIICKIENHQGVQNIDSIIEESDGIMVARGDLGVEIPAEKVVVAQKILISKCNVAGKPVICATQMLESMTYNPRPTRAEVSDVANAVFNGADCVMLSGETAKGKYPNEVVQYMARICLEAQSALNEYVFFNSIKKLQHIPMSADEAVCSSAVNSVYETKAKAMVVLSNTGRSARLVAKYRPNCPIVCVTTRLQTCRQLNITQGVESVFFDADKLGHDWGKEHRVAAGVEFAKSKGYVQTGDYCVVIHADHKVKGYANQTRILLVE
Glucocorticoid receptor (Homo sapiens), sequence (P04150 whole entry, looked up, the tested form may be a part): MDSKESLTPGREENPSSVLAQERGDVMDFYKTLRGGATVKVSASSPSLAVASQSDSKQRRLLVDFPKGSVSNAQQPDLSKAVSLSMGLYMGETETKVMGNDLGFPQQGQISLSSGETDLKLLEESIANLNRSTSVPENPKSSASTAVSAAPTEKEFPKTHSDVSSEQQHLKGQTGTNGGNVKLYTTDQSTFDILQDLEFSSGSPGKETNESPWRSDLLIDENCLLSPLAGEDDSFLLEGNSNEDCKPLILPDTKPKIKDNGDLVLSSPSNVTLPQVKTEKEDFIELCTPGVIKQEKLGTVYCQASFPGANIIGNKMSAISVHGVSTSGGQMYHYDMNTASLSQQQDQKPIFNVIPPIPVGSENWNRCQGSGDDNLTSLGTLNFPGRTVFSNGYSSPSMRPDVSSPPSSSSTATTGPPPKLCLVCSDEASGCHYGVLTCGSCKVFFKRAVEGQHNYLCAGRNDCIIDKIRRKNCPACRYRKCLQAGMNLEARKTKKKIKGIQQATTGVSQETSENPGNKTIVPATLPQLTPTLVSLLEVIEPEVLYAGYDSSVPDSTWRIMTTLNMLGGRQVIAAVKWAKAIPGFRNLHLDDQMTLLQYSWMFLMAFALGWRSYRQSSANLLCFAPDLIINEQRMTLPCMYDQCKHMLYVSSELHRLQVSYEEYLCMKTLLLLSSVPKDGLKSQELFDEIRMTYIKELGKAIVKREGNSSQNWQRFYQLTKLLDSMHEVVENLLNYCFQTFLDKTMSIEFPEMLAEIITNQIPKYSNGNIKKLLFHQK
Pyruvate kinase PKM (Homo sapiens), sequence (P14618 whole entry, looked up): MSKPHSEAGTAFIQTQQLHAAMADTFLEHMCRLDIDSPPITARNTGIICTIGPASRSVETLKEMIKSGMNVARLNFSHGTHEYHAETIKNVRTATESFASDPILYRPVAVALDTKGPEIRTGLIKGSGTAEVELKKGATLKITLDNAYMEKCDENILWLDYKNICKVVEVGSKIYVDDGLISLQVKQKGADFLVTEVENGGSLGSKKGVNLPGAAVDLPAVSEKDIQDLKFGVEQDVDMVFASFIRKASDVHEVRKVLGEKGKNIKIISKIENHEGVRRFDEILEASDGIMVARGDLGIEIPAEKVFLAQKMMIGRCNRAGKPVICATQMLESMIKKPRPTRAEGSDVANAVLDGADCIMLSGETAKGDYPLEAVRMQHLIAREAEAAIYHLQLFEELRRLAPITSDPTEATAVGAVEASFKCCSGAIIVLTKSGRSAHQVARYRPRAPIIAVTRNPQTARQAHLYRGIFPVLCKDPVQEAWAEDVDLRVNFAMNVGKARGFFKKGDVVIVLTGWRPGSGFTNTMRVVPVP
Cytochrome P450 3A4 (Homo sapiens), sequence (P08684 whole entry, looked up): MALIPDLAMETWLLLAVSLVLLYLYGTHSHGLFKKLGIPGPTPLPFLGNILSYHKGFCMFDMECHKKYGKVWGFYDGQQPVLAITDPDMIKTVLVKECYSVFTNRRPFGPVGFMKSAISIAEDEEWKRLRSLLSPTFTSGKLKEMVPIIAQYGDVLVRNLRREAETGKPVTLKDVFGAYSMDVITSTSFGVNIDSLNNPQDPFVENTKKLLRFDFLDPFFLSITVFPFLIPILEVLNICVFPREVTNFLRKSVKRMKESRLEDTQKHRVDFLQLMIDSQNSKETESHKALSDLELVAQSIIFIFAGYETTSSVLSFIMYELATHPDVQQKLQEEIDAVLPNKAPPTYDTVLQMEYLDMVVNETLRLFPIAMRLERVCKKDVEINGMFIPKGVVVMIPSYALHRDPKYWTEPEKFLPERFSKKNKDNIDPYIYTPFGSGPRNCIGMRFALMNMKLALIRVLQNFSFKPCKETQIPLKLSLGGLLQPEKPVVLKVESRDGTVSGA
Cytochrome P450 1A2 (Homo sapiens), sequence (P05177 whole entry, looked up): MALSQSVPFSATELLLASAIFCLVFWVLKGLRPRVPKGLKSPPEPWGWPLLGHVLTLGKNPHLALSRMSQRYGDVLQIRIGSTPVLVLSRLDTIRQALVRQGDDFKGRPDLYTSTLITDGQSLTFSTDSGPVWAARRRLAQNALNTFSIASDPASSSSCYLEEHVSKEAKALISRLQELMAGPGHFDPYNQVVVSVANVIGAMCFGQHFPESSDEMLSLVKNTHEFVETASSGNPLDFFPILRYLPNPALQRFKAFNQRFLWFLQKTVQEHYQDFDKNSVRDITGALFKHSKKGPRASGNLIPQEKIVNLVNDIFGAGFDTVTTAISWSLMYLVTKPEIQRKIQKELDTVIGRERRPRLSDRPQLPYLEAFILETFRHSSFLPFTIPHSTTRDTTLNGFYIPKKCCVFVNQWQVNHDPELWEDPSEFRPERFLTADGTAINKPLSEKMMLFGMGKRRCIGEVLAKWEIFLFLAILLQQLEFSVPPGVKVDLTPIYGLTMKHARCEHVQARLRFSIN
Alpha-galactosidase A (Homo sapiens), sequence (P06280 whole entry, looked up): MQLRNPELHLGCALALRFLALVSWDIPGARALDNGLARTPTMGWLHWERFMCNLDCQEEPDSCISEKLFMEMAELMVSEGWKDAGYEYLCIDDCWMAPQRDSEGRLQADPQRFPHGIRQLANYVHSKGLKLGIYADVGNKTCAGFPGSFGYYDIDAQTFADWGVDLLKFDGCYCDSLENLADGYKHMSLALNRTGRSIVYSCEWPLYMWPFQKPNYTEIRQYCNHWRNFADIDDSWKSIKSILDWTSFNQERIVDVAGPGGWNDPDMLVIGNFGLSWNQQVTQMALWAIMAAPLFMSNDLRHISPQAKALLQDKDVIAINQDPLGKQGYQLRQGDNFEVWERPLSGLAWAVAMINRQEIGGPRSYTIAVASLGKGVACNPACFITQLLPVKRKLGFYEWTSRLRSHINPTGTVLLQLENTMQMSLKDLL
Guanine nucleotide-binding protein G(i) subunit alpha-1 (Homo sapiens), sequence (P63096 whole entry, looked up): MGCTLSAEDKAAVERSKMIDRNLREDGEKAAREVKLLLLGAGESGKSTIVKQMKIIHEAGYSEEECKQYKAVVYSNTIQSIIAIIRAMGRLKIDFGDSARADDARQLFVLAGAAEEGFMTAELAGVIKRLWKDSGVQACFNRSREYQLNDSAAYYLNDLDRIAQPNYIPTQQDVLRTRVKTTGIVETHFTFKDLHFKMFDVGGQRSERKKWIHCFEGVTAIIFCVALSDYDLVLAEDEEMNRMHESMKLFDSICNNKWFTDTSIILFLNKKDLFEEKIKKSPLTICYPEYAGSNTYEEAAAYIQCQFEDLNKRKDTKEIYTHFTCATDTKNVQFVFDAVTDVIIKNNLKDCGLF
Cytochrome P450 2C9 (Homo sapiens), sequence (P11712 whole entry, looked up): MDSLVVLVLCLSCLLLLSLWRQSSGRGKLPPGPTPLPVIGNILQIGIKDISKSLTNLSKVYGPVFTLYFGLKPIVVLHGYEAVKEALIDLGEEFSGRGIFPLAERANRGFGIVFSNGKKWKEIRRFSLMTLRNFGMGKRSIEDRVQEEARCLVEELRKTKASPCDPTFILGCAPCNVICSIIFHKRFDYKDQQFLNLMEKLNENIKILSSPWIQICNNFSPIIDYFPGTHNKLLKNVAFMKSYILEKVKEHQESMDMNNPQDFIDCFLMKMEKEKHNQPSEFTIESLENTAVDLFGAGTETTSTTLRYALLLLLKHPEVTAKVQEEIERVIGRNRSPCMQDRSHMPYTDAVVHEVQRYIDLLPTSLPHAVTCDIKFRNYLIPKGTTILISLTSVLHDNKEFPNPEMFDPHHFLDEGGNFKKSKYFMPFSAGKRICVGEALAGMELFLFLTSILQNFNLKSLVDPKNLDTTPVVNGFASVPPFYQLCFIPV
Cytochrome P450 2C19 (Homo sapiens), sequence (P33261 whole entry, looked up): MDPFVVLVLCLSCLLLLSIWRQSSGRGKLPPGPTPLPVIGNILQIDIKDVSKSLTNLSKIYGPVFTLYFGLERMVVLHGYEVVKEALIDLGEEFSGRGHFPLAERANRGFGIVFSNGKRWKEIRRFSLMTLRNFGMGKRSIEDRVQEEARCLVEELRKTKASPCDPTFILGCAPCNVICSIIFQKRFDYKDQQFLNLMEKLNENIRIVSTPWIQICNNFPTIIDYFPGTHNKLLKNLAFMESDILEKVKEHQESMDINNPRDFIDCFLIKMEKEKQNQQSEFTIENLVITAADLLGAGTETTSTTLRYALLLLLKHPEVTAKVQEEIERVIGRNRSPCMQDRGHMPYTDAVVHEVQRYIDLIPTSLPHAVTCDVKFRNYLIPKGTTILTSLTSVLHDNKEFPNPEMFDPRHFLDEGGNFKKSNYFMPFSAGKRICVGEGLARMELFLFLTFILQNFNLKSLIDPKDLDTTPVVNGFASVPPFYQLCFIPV

Regarding `CCOC(=O)c1ccc(N=Cc2nc(-c3ccccc3)oc2OC(C)=O)cc1`, the activity change, negative = inhibition in test [1] was -16.3%. The Potency in test [2] is over 20.6 µM.

`COc1ccc(NC(=O)/C=C\c2ccc(Cl)cc2)cc1`: the Potency in [3] is 5.01 µM (active); in test [2], over 46 µM; in test [5], over 46 µM; in [8] it was 25.1 µM (active); in [10], 3.98 µM (active); in test [11] it was 0.316 µM (active). Besides, the Potency in test [12] is 1.41 µM (active); in [13] it was 10 µM (active); in test [15], 15.8 µM (active). Further, in test [4], the activity change, negative = inhibition was -10.1% [at 38 µM]. Moreover, the call in test [6], in [14], in [17] and in test [18] was inactive. Besides, the Potency result in test [7], in test [9] and in [16] was “inactive” each time.

As to `CC(C)OCCCn1c(=N)c(C(N)=S)cc2c(=O)n3ccccc3nc21`, the activity change, negative = inhibition in test [1] was -4.52%. In test [2], the Potency is over 20.6 µM. Also, the activation in [19] is 13.6%.

For `C=CCN1CCc2c(cc(O)c(O)c2Br)[C@H](c2ccccc2)C1`, the Potency in test [3] is 12.6 µM (active); in test [2] it was over 46 µM; in test [5], over 46 µM; in test [9], 20 µM (active). The activity, negative = inhibition in [20] was 7.2% [at 38 µM]. For the same compound, the Potency result in test [21], in test [8] and in test [13] was “inactive” throughout. Further, the compound was called inactive in test [6], in [14], in test [17] and in test [18].
